We go through 9 compounds from PubChem BioAssay (NCI).

“And” between values parts separate entries of the source, which are not always exact repeats. Equal values may be shown once. This is part of a sample that, as a whole, favours compounds with a hit. Of some 79,000 tested, about 15% had one in any assay. A number with no mark means an inactive call. The source made the active and inactive calls. Cut-off read from the data, not from the text of the source: active = growth inhibition above about 70%; inactive = the rest.

Assay [1] is described as follows: NCI Yeast Anticancer Drug Screen. Data for the rad50 strain (AID 155).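 Note: 0% = growth of vehicle-only cultures of the same strain.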 The note with it: S. cerevisiae rad50 strain growth inhibition, stronger effect = higher value. The method, boiled down:
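Relative growth inhibition (compound vs vehicle) was measured in yeast with a defined repair-gene alteration.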

The nature of assay [2]: NCI Yeast Anticancer Drug Screen. Data for the mec2-1 strain (AID 157). The settings on record: S. cerevisiae mec2-1 strain, stronger effect = higher value. In a few lines: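 Growth inhibition is read against vehicle-treated controls after compound exposure of the mec2-1 yeast strain, which is defective in DNA damage repair or cell cycle control.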
The nature of assay [3]: NCI Yeast Anticancer Drug Screen. Data for the sgs1 mgt1 strain (AID 161).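 Note: 0% = growth of cultures given vehicle only.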 The settings on record: S. cerevisiae sgs1 mgt1 strain, stronger effect = higher value. In a few lines: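 Compounds are added to genetically altered yeast, and growth is compared with cultures given vehicle alone to give percent inhibition.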
The nature of assay [4]: NCI Yeast Anticancer Drug Screen. Data for the cln2 rad14 strain (AID 165).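 Note: 0% = growth equal to vehicle treated cultures.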 The note with it: S. cerevisiae cln2 rad14 strain, stronger effect = higher value. The method, boiled down:
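Growth inhibition, relative to vehicle-treated controls, is the read-out. The test organism is a yeast strain with defined genetic alterations, cln2 rad14.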

Assay [5] can be described thus: NCI Yeast Anticancer Drug Screen. Data for the bub3 strain (AID 167). The note with it: S. cerevisiae bub3 mutant strain, stronger effect = higher value. In a few lines:
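Screening used yeast with an engineered genetic alteration affecting cell cycle control. Compound-exposed cultures were compared with vehicle cultures, and reduced growth was taken as inhibition.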

The nature of assay [6]: NCI Yeast Anticancer Drug Screen. Data for the mlh1 rad18 strain (AID 175). The note with it: S. cerevisiae mlh1 rad18 strain growth inhibition, stronger effect = higher value. In a few lines: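 Cells of a genetically altered yeast strain, deficient in DNA damage repair, were treated with compound. Their growth was then compared with that of vehicle-treated cultures to give inhibition.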

[7] abbreviates: at 5.0 µM (retest, dose inferred, filed as 0.5).
Where [8] appears, read: at 50.0 µM (retest, dose inferred, filed as 5.0).

On to `CC(C)c1c(O)c(O)c2c(c1O)C(=O)C(O)=C1C(C)(C)CCC[C@@]12C`, for which the growth inhibition is 48% in assay [1] (setting [7]); 95% (active) in assay [1] (setting [8]); 86.8% (active) in assay [1] (at 50.0 µM); 72% (active) in assay [2] (setting [7]); 96% (active) in assay [2] (setting [8]); 88.8% (active) in assay [2] (at 50.0 µM). In addition, the growth inhibition was 79% (active) in assay [3] (setting [7]); 95% (active) in assay [3] (setting [8]); 88.6% (active) in assay [3] (at 50.0 µM); 64% in assay [4] (setting [7]); 96% (active) in assay [4] (setting [8]); 85.8% (active) in assay [4] (at 50.0 µM). Besides, the growth inhibition was 84% (active) in assay [5] (setting [7]); 95% (active) in assay [5] (setting [8]); 84.9% (active) in assay [5] (at 50.0 µM); 86% (active) in assay [6] (setting [7]); 89% (active) in assay [6] (setting [8]); 80.4% (active) in assay [6] (at 50.0 µM).

Turning to `CCC[CH2][Sn]([Cl])([Cl])[CH2]CCC`, the growth inhibition was 96% (active) in assay [1] (setting [7]); 98% (active) in assay [1] (setting [8]); 99.5% (active) in assay [1] (at 50.0 µM); 98% (active) in assay [2] (setting [7]); 98% (active) in assay [2] (setting [8]); 99.3% (active) in assay [2] (at 50.0 µM). For the same compound, the growth inhibition was 96% (active) in assay [3] (setting [7]); 96% (active) in assay [3] (setting [8]); 99.2% (active) in assay [3] (at 50.0 µM); 98% (active) in assay [4] (setting [7]); 98% (active) in assay [4] (setting [8]); 98.7% (active) in assay [4] (at 50.0 µM). The growth inhibition in assay [5] (setting [7]) was 98% (active); in assay [5] (setting [8]), 98% (active); in assay [5] (at 50.0 µM), 99.5% (active); in assay [6] (setting [7]), 98% (active); in assay [6] (setting [8]), 97% (active); in assay [6] (at 50.0 µM) it was 98.8% (active).

In the case of `CC(C)(C)CC(C)(C)c1ccc(O)cc1`, the growth inhibition was -11% in assay [1] (setting [7]); 99% (active) in assay [1] (setting [8]); 99.7% (active) in assay [1] (at 50.0 µM); -12% in assay [2] (setting [7]); 99% (active) in assay [2] (setting [8]); 99.7% (active) in assay [2] (at 50.0 µM). The growth inhibition in assay [3] (setting [7]) is -6%; in assay [3] (setting [8]), 98% (active); in assay [3] (at 50.0 µM), 99.8% (active); in assay [4] (setting [7]) it was -7%; in assay [4] (setting [8]) it was 99% (active); in assay [4] (at 50.0 µM), 99.5% (active). Moreover, the growth inhibition in assay [5] (setting [7]) was -22%; in assay [5] (setting [8]), 98% (active); in assay [5] (at 50.0 µM), 98.5% (active); in assay [6] (setting [7]), -9%; in assay [6] (setting [8]), 99% (active); in assay [6] (at 50.0 µM), 99.6% (active).

Consider `Cc1ccccc1C[As](C)(=O)O`, for which the growth inhibition in assay [1] (setting [7]) was -157%; in assay [1] (setting [8]), -140%; in assay [1] (at 50.0 µM), 9.95%; in assay [2] (setting [7]), -50%; in assay [2] (setting [8]) it was -47%; in assay [2] (at 50.0 µM), 2.45%. The growth inhibition in assay [3] (setting [7]) is -64%; in assay [3] (setting [8]), -58%; in assay [3] (at 50.0 µM), 0.1%; in assay [4] (setting [7]), -62%; in assay [4] (setting [8]), -58%; in assay [4] (at 50.0 µM) it was 14.8%. Further, the growth inhibition in assay [5] (setting [7]) is -76%; in assay [5] (setting [8]), -76%; in assay [5] (at 50.0 µM) it was 0.25%; in assay [6] (setting [7]), -147%; in assay [6] (setting [8]) it was -104%; in assay [6] (at 50.0 µM) it was 0.35%.

With `[Cl][Sn]([Cl])([c]1ccccc1)[c]1ccccc1.c1ccncc1.c1ccncc1`, the growth inhibition is 93% (active) in assay [1] (setting [7]); 97% (active) in assay [1] (setting [8]); 98% (active) in assay [1] (at 50.0 µM); 61% in assay [2] (setting [7]); 99% (active) in assay [2] (setting [8]); 99.1% (active) in assay [2] (at 50.0 µM). The growth inhibition in assay [3] (setting [7]) is 94% (active); in assay [3] (setting [8]), 99% (active); in assay [3] (at 50.0 µM), 99% (active); in assay [4] (setting [7]), 71% (active); in assay [4] (setting [8]), 98% (active); in assay [4] (at 50.0 µM), 98.8% (active). Moreover, the growth inhibition in assay [5] (setting [7]) is 92% (active); in assay [5] (setting [8]), 98% (active); in assay [5] (at 50.0 µM), 97.9% (active); in assay [6] (setting [7]) it was 95% (active); in assay [6] (setting [8]), 96% (active); in assay [6] (at 50.0 µM), 98.7% (active).

Regarding `CC(C)=CC1CC(C)C2(CCC3(C)CC4C(C(=O)CC4(C)O)/C(C=O)=C\CC32)O1` (configuration not stated), the growth inhibition in assay [1] (setting [7]) is 99% (active); in assay [1] (setting [8]), 100% (active); in assay [1] (at 50.0 µM) it was 94.5% (active); in assay [2] (setting [7]), 99% (active); in assay [2] (setting [8]) it was 100% (active); in assay [2] (at 50.0 µM) it was 94.6% (active). In addition, the growth inhibition in assay [3] (setting [7]) is 99% (active); in assay [3] (setting [8]), 99% (active); in assay [3] (at 50.0 µM) it was 95% (active); in assay [4] (setting [7]), 99% (active); in assay [4] (setting [8]) it was 99% (active); in assay [4] (at 50.0 µM), 93.6% (active). Besides, the growth inhibition in assay [5] (setting [7]) is 99% (active); in assay [5] (setting [8]), 100% (active); in assay [5] (at 50.0 µM), 94.5% (active); in assay [6] (setting [7]), 99% (active); in assay [6] (setting [8]), 100% (active); in assay [6] (at 50.0 µM), 93.7% (active).

As for `Sc1ccc(Cl)cc1`, the growth inhibition is 3% in assay [1] (setting [7]); 51% in assay [1] (setting [8]); 9.5% and 52.4% in assay [1] (at 50.0 µM); 2% in assay [2] (setting [7]); 37% in assay [2] (setting [8]); 10.7% and 32.1% in assay [2] (at 50.0 µM). Besides, the growth inhibition in assay [3] (setting [7]) was 5%; in assay [3] (setting [8]), 34%; in assay [3] (at 50.0 µM), 13.4% and 26.1%; in assay [4] (setting [7]), -1%; in assay [4] (setting [8]), 38%; in assay [4] (at 50.0 µM), -45% and 14.8%. The growth inhibition is 0% in assay [5] (setting [7]); 59% in assay [5] (setting [8]); -33% and 62.4% in assay [5] (at 50.0 µM); 9% in assay [6] (setting [7]); 64% in assay [6] (setting [8]); 13.9% and 31.5% in assay [6] (at 50.0 µM).

On to `CCOCCOC(=O)Cc1ccccc1`, for which the growth inhibition in assay [1] (setting [7]) is 5%; in assay [1] (setting [8]) it was 42%; in assay [1] (at 50.0 µM) it was 64.3%; in assay [2] (setting [7]), 2%; in assay [2] (setting [8]), 6%; in assay [2] (at 50.0 µM), 98.3% (active). For the same compound, the growth inhibition was -1% in assay [3] (setting [7]); 6% in assay [3] (setting [8]); 46.9% in assay [3] (at 50.0 µM); 4% in assay [4] (setting [7]); 16% in assay [4] (setting [8]); 55.6% in assay [4] (at 50.0 µM). The growth inhibition in assay [5] (setting [7]) was 7%; in assay [5] (setting [8]), 12%; in assay [5] (at 50.0 µM), 94% (active); in assay [6] (setting [7]), 6%; in assay [6] (setting [8]), 19%; in assay [6] (at 50.0 µM) it was 95.5% (active).

For the compound `O=c1oc2ccccc2c(O)c1C(c1ccc(-c2ccccc2)cc1)c1c(O)c2ccccc2oc1=O`, the growth inhibition in assay [1] (setting [7]) is 9%; in assay [1] (setting [8]), 52%; in assay [1] (at 50.0 µM) it was 78.1% (active); in assay [2] (setting [7]) it was 7%; in assay [2] (setting [8]) it was 97% (active); in assay [2] (at 50.0 µM), 89.8% (active). In addition, the growth inhibition in assay [3] (setting [7]) is -16%; in assay [3] (setting [8]) it was 97% (active); in assay [3] (at 50.0 µM), 81.6% (active); in assay [4] (setting [7]), 19%; in assay [4] (setting [8]), 97% (active); in assay [4] (at 50.0 µM), 85.2% (active). In addition, the growth inhibition is 14% in assay [5] (setting [7]); 97% (active) in assay [5] (setting [8]); 77.5% (active) in assay [5] (at 50.0 µM); 16% in assay [6] (setting [7]); 88% (active) in assay [6] (setting [8]); 89.3% (active) in assay [6] (at 50.0 µM).
